In PubChem BioAssay AID588342 (National Center for Advancing Translational Sciences (NCATS), 2011):
The campaign covered roughly 360,000 compounds. About 25,000 (6.9%) were called active. Entries that show only a call come without a potency. Not shown: some 9% with an inconclusive outcome. This is one part of a sample in which actives are shown more often than they occur. The call rests on the fitted dose curve; in most records, active means well fitted inhibition curve with a large enough effect; inconclusive means small, poorly fitted or top-dose-only effect; inactive means flat fitted curve, though single readings scatter.

Biological target: Luciferin 4-monooxygenase (Photinus pyralis) (UniProt P08659)
Assay: qHTS profiling assay for firefly luciferase inhibitor/activator using purifed enzyme and Km concentrations of substrates (counterscreen for miR-21 project); further: nearly all actives have a fitted effect of over 55% in size
Conditions: purified FLuc, luminescence inhibition; series mostly up to 57.5 µM
Outline: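 Purified P. pyralis luciferase, 10 nM final, with Km-level 10 uM D-luciferin and 10 uM ATP in 50 mM Tris acetate pH 7.5, 10 mM Mg acetate, 0.01% Tween-20, 0.05% BSA; 6-point qHTS titration about 60 µM downward; luminescence read.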
Potency means the concentration at half of the fitted maximal effect.

Sequence of Luciferin 4-monooxygenase (Photinus pyralis) (P08659 whole entry, looked up): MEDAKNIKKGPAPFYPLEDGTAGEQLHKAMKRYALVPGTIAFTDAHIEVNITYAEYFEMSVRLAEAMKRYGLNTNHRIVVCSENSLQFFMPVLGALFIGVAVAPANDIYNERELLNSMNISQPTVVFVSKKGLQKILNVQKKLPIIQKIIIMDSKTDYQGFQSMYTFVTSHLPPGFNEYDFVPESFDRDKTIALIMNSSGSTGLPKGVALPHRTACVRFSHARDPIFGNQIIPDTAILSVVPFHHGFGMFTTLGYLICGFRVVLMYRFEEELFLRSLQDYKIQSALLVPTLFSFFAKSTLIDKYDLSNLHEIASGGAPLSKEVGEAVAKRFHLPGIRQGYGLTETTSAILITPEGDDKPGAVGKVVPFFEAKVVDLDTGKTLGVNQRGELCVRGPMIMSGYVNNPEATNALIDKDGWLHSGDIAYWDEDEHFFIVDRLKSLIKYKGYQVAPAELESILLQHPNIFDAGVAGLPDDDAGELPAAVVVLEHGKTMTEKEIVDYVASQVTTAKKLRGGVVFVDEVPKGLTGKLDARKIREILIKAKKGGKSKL

Compound	Potency
CCOC(=O)c1[nH]c(C)c(C(=O)OCC(=O)N2c3ccccc3CC2C)c1C (centres undefined)	inactive
Cc1c(CNC2CCCCC2)c(C(=O)O)c(C)n1Cc1cccc(Cl)c1	inactive
Cc1noc(C)c1-c1ccc2ncnc(NC(C)c3ccco3)c2c1 (centres undefined)	inactive
COc1ccccc1-c1noc(CSc2nnc(-c3ccccc3)n2-c2ccc(C)c(C)c2)n1	inactive
Cc1nnsc1C(=O)N/N=C/c1ccccc1Cl	inactive
CC(C)c1ccc(C2C(C(=O)c3ccco3)=C(O)C(=O)N2CC2CCCO2)cc1 (centres undefined)	inactive
Cc1cc(C(=O)CCl)c(C)n1CC1COc2ccccc2O1 (centres undefined)	inactive
COc1ccc(OCCNC(=O)c2cc(C3CC3)nc3c2cnn3C(C)C)cc1	inactive
O=C(Nc1nnc(-c2ccccc2)o1)c1cc(-c2cccs2)nc2ccccc12	19 µM (active)
COc1ccc(OC)c(C(O)c2nc3ccccc3n2C)c1 (centres undefined)	inactive
CCN(CC)CCNc1ncnc2c1cnn2-c1cc(Cl)ccc1C	inactive
CCOc1ccc(C(=O)Nc2c3c(nn2-c2ccccc2)CS(=O)(=O)C3)cc1	inactive
COc1ccc(/C=N/Nc2ncnc3sc4c(c23)CCCC4)cc1O	1.69 µM (active)
O=C(Nc1ccncc1)c1c(F)cccc1F	inactive
CCN(C(=O)CSc1nc(N)cc(=O)[nH]1)C1CCS(=O)(=O)C1 (centres undefined)	inactive
Cc1cc(OCC(=O)N(C)c2c(N)n(Cc3ccccc3)c(=O)[nH]c2=O)c(C(C)C)cc1Cl	inactive
Cc1ccc(C(=O)CCC(=O)N(C)CC(=O)Nc2c(Cl)cccc2Cl)cc1	inactive
COc1ccccc1N1CCN(c2ncnc3onc(-c4cccc(Cl)c4)c23)CC1	inactive
O=[N+]([O-])c1ccc(NCCCO)c(C(F)(F)F)c1	inactive
CCOc1cc(C2c3c(-c4ccc(Br)cc4)n[nH]c3C(=O)N2c2ccc(Cl)cc2)ccc1O (centres undefined)	inactive
COc1ccccc1N1CC(C(=O)Nc2nnc(SCC(=O)NCC3CCCO3)s2)CC1=O (centres undefined)	inactive
Cc1nc(NC(=O)c2cccc(Cl)c2)sc1-c1csc(Nc2cccc(Cl)c2)n1	inactive

Compound	Potency
CN(C)CCn1c(=S)[nH]c2ccc(Cl)cc2c1=O	inactive
Cc1c(C(=O)NCc2ccccc2Br)oc2ccc3c(c12)C(=O)CC(C)(C)O3	1.69 µM (active)
O=C(CCCN=C1NS(=O)(=O)c2ccccc21)OCC(=O)c1ccc(F)c(F)c1	inactive
CCC1=Nc2cc(C(=O)NCCCOC(C)C)ccc2Sc2ccc(C)cc21	inactive
CC(=O)NN1C(=O)c2ccccc2NC1c1ccccc1 (centres undefined)	inactive
Cc1ccnc(NC(=O)c2ccoc2C)c1	16.9 µM (active)
Cc1cc(C)cc(OCC(=O)Nc2nc(-c3ccc(F)cc3)ns2)c1	inactive
O=C(OCc1cc(=O)n2ccsc2n1)C1(c2ccc(Cl)cc2)CC1	inactive
CCS(=O)(=O)N1Cc2ccccc2CC1C(=O)Nc1ccc(OC)cc1OC (centres undefined)	inactive
CSc1ccccc1OCc1cc(C(=O)N2C[C@H]3CC[C@H]2C3)no1	10.7 µM (active)
CC1(c2ccc(Cl)cc2Cl)NC(=O)N(CC(=O)Nc2cccnc2Cl)C1=O (centres undefined)	inactive
CCOc1ccc(Nc2nc3c(S(=O)(=O)c4cccc(Cl)c4)nnn3c3ccsc23)cc1	inactive
Cc1cc(C(=O)COc2ccc(Br)cc2F)c(C)n1C1CC1	13.5 µM (active)
COc1cc(OC)cc(C(=O)NCCSCc2ccc(Cl)cc2)c1	inactive
O=C(Cn1cnc2c(cnn2-c2ccc(F)cc2)c1=O)NCCc1ccccc1	inactive
Cc1[nH]n(C)c(=O)c1C(=O)c1c(-c2c(Cl)cccc2Cl)noc1C	inactive
O=C(OCC(=O)N1CCCC1=O)c1cc(S(=O)(=O)N2CCOCC2)ccc1Cl	inactive
CCCCCn1c(=O)[nH]c2cc(C(=O)Nc3ccc(F)cc3)ccc2c1=O	inactive
CCOC(=O)c1c(NC(=O)c2cc(CC)on2)sc(C(C)=O)c1C	inactive
CCOc1ccc(-c2cc3nc(C4CCN(C(=O)OC(C)(C)C)CC4)c(C(=O)Nc4cccc(CC)c4)cn3n2)cc1	inactive
Cc1[nH]n(C)c(=O)c1N=Nc1ccc(S(C)(=O)=O)cc1	inactive
NC(=O)c1c(Nc2nc3c(F)cccc3s2)sc2c1CCCC2	inactive

Compound	Potency
CCNC(=O)CC1C(=O)N(c2ccc(F)cc2)C(=O)N1Cc1ccc(C)cc1 (centres undefined)	inactive
O=C(/C=C/c1ccc2c(c1)OCO2)NCc1cn2cc(Cl)ccc2n1	inactive
CN(C)c1cccc(C(=O)Nc2nc3ccc(S(=O)(=O)NC(C)(C)C)cc3s2)c1	inactive
COc1ccc(C(=O)Nc2ccnn2C2CCN(Cc3ccncc3)CC2)cc1	inactive
O=C(Nc1ccc2c(c1)CCC2)c1cccc(S(=O)(=O)N2CCN(c3ccc(F)cc3)CC2)c1	inactive
COc1cc(C(C)=O)ccc1OC(C)C(=O)Nc1ccc(S(=O)(=O)N2CCCC2)cc1 (centres undefined)	inactive
Cc1ccccc1CN1CCN(C(=O)c2cccc(F)c2)CC1	inactive
O=C(O)/C=C/c1cn(-c2ccccc2)nc1-c1cccs1	21.3 µM (active)
Cc1nc2scc(-c3cccs3)c2c(=O)n1N	inactive
COc1ccc(-c2nnc(SCC(=O)c3cccs3)o2)c(OC)c1	2.39 µM (active)
COc1ccc(-c2c(C)nn3c(N4CCC(C(=O)NCCC(C)C)CC4)cc(C)nc23)cc1OC	inactive
CSCCC(NC(=O)c1ccc(Cl)cc1Cl)C(=O)NNC(=O)c1csc(N2CCOCC2)n1 (centres undefined)	23.9 µM (active)
Cc1ccc(CN2CCC(CNC(=O)c3cnn(-c4ccc(C)cc4)c3C3CCN(C(=O)OC(C)(C)C)CC3)CC2)cc1	inactive
Cc1ccc2cc(/C=N/Nc3ccc(C(=O)O)cc3)c(Cl)nc2c1	0.151 µM (active)
Cc1ccc(S(=O)(=O)Oc2ccc(/C=N/NC(=O)c3ccncc3)cc2)cc1	inactive
CCN1CCN(c2ncc3c(n2)CC(c2ccccc2O)CC3=O)CC1 (centres undefined)	inactive
CCc1ccc(NC(=O)C(=O)NNC(=O)c2cccs2)cc1	16.9 µM (active)
COc1ccc(NC(=O)CCNS(=O)(=O)c2ccc3c(c2)CCCC(=O)N3)cc1Cl	inactive
Cc1ccc(-c2nn(CCC(=O)Nc3ccc(OC(F)(F)F)cc3)c(=O)c3ccccc23)cc1	inactive
Cc1cccc(NC(=O)N2CCN(C)c3ncccc32)c1C	inactive
O=C(O)c1cccc(NC(=S)N/N=C/c2c[nH]c3ccccc23)c1	0.757 µM (active)
CN1C(C(=O)NCc2ccco2)CC2Cn3c(nc4ccccc43)C21 (centres undefined)	inactive

Compound	Potency
CCCc1cc(-c2nc(-c3ccc(C)cc3)cs2)ccn1	23.9 µM (active)
COc1ccc(C)cc1NC(=O)Nc1ccccc1SC	inactive
CCOC(=O)NC(=O)/C(C#N)=C\c1ccccc1	inactive
CN(c1cccc(NC(=O)Nc2ccc(Cl)cc2)c1)S(C)(=O)=O	2.39 µM (active)
Oc1ccc(/C=N/NC2=NCCCCC2)c(O)c1	13.5 µM (active)
O=C(Nc1ncc([N+](=O)[O-])s1)C1COc2ccccc2O1 (centres undefined)	21.3 µM (active)
O=C(Nc1cc(C(F)(F)F)ccc1Cl)c1nc2ccccc2nc1N1CCCCC1	inactive
CC1CCCC(C)N1C(=O)CSc1nnnn1C1CCCC1 (centres undefined)	inactive
O=C(CN1C(=O)NC2(CCOc3ccccc32)C1=O)NCc1ccc(F)cc1 (centres undefined)	inactive
CCC(=O)c1ccc(OCC(=O)Nc2ccc(N3CCCCC3)cc2)cc1	inactive
c1c2c(cc3sc(N4CCCCC4)nc13)OCCO2	0.213 µM (active)
CC(C)(C)Nc1c(-c2cccs2)nc2ccccn12	inactive
CCOc1cc(C2C(C(=O)Nc3ccc(OC)cc3)=C(C)Nc3nc(SC)nn32)ccc1O (centres undefined)	inactive
CCc1cccc(-n2nnc(-c3nsc(NC(=O)c4ccc(C)cc4)n3)c2C)c1	inactive
COc1ccc(-n2cnc3cc(C(=O)NC4CCCC4)ccc32)cc1	inactive
COc1cccc(CNC(=O)Cn2c(=O)c3cccn3c3ccc(F)cc32)c1OC	inactive
COC(=O)C1=C(C)NC(=O)/C1=C/c1ccc(CNS(=O)(=O)c2ccc(C)cc2)o1	inactive
Cc1cc2nc(NC(=O)c3ccc(S(=O)(=O)N4CCOCC4)cc3)sc2cc1C	inactive
Cc1cccc(NC(=O)c2cc3c(C)nn(-c4ccccc4)c3s2)c1	inactive
Cc1cccc(NS(=O)(=O)c2ccc(C)c(C(=O)NCC(c3ccccc3)N(C)C)c2)c1 (centres undefined)	inactive
Cc1cccc(NC(=O)c2ccc3ccccc3n2)n1	6.01 µM (active)
COc1ccc(CCNC(=O)c2ccc(CSCc3ccc(C)cc3)o2)cc1OC	inactive

Compound	Potency
CN(C)CCCn1c(-c2ccc(Cl)cc2)csc1=Nc1ccccc1	inactive
NC(=O)Cc1ccc2c(c1)[nH]c1ccccc12	inactive
Cc1ccc(-c2csc(-c3c[nH]c4ccccc34)n2)cc1	12 µM (active)
CC(C)C(=O)Nc1c(O)c2ccccc2[nH]c1=O	inactive
Cc1cccc(N(C(=O)c2sc(C)nc2C)C(C(=O)NCC2CCCO2)c2ccccc2)c1 (centres undefined)	inactive
CN(C(=O)CSc1nnc(Nc2ccccc2)s1)C1CCS(=O)(=O)C1 (centres undefined)	16.9 µM (active)
COc1ccc(CNC(=O)c2ccc3oc(C(C)C)nc3c2)cc1	15.1 µM (active)
COc1ccc(C(=O)NNC(=O)c2cnccn2)cc1[N+](=O)[O-]	inactive
COc1cccc(-c2n[nH]c3c2C(c2cccc(O)c2)N(C)C3=O)c1 (centres undefined)	inactive
CCc1ccc(-c2nnn(Cc3nn[nH]n3)n2)cc1	26.9 µM (active)
CCOc1ccc(/C=N/NC(=O)CSc2ccccn2)cc1O	inactive
COc1ccccc1N1CCN(c2ncnc3onc(-c4ccc(F)cc4)c23)CC1	inactive
CC(=O)Nc1ccc(/C=C/C(=O)c2ccccc2)cc1	1.35 µM (active)
Cc1ccc(NC(=O)NC(=O)c2ccccc2)cc1F	inactive
COc1ccc(S(=O)(=O)n2nc(C)c(S(=O)(=O)N3CCCCCC3)c2C)cc1	inactive
CC(=O)Nc1ccc(NC(=O)C(NS(=O)(=O)c2ccc3c(c2)OCCO3)C(C)C)cc1 (centres undefined)	inactive
COc1ccc(NC(=O)CN2C(=O)CSC2=O)cc1	inactive
ClC1(Cl)CC1CSc1ncn[nH]1 (centres undefined)	inactive
CCOC(=O)c1c(NC(=O)CCl)sc(C(=O)N(CC)CC)c1C	inactive
Fc1ccc(CN2CCc3nc(Nc4ccccc4)ncc3C2)cc1F	inactive
Fc1ccccc1/C=C1\CCCC2=C1Nc1ncnn1C2c1ccccc1F (centres undefined)	inactive
